Measurements: the supplement of paper PMC3334620
Whole data set: some 33,000 sequences, median “E-score (-0.5 to 0.5)” near -0.016, cut for the highest 2% near 0.3. For the sample, the highest values were picked, then their nearest neighbours and some sequences at random.

Molecular target: T1, Yer184c (UniProt P39961)
T1 sequence: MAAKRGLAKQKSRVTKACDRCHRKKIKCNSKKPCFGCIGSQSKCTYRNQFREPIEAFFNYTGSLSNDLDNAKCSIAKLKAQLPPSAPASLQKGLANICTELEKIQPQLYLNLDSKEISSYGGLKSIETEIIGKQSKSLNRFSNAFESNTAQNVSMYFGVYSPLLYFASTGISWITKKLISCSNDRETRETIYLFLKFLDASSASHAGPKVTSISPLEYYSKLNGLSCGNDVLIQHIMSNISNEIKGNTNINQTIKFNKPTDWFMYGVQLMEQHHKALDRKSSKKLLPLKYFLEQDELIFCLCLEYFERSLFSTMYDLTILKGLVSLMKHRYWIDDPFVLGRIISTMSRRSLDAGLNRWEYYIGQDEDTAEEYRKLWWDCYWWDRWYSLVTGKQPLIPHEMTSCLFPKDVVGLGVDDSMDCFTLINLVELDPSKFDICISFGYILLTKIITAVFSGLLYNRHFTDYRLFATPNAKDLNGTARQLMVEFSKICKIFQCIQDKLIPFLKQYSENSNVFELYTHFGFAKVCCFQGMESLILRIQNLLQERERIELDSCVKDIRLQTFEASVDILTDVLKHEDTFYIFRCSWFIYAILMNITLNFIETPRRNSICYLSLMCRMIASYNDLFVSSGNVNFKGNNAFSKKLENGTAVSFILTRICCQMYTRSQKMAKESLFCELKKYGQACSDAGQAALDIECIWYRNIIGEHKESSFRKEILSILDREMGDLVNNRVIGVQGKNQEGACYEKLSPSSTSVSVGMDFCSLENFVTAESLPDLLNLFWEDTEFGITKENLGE
Assay: PBM E-score (8-mer binding enrichment) (E-score (-0.5 to 0.5)); higher = stronger / more preferred TF binding
Settings: protein concentration: 100 nM; construct: GST-full length
Experimental: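 Universal 'all 10-mer' protein binding microarrays (Agilent AMADID 015681) probed with GST-tagged S. cerevisiae TFs (full-length or DBD) made by in vitro transcription/translation (PURExpress), about 100-200 nM. Bound TF was detected with fluorescent anti-GST. Each ungapped 8-mer (which stands for itself and its reverse complement) is scored by the PBM enrichment score (E-score), a modified Wilcoxon-Mann-Whitney statistic from -0.5 to +0.5, computed with the Universal PBM Analysis Suite. Scale: above 0.35 generally sequence-specific binding.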

Sequence	PBM E-score
AACAGCTG	0.0223
TTCAAGAA	0.312
CCGAAATA	0.34
AACCGGGA	0.188
CGGCACCG	0.346
CTAGGCAC	-0.14
ATTTCTCC	0.122
ACCATTCA	0.00717
AACGGAGC	-0.0449
TACCCGGA	0.354
GACCGGCA	0.173
CCACAGAG	-0.188
CACTAGTA	-0.0824
ACCCGGGT	0.299
GGTACTAA	-0.00623
CCGGAAAG	0.312
GCACGGAA	0.159
ACCCCACA	-0.308
ACTTCCGA	0.285
ACCGGAGC	0.247
CGAAATAA	0.255
AATTGTCG	0.035
CGACCACA	-0.136
AGGAAATC	0.0763
ATTCCCCG	0.117

Sequence	PBM E-score
AGGAACTA	-0.103
GTCCGAAC	0.23
GGCTGCGA	-0.00955
TCGGCTCA	0.2
TAATCATA	0.157
CCGGATAC	0.257
GACGGCCA	-0.117
ACTAGCGG	-0.0521
CTAGAAAG	-0.0631
CGGGAATA	0.3
AACTGGGA	-0.151
ACTTCACC	0.18
AACCGGAA	0.34
CATTCGGC	0.269
GCGAATAA	0.0477
GCCCCGGA	0.234
CTTTCCGA	0.3
GTGCAGAA	0.0359
ATCGGATA	0.369
CCGCGGTC	0.205
GGCATACC	-0.214
AAAAATAA	0.237
CGAAACTA	0.0737
AAAGGCAT	0.141
ACTCGATA	0.0187

Sequence	PBM E-score
GTACTATA	0.176
AATCCTCA	-0.0565
AGCTAGAT	-0.104
GGCCTCCA	-0.0306
ACCGCATG	0.0226
CCACCGGC	0.146
CGGTCGCA	-0.0193
AGCCGGTG	0.225
AGACTCTA	-0.124
GCTCGGCA	0.288
ACGGACCG	0.193
ATCGTGGC	-0.101
CAGAGCAA	0.108
CCAAGCGG	-0.15
CTGCCGGC	0.369
CGGCCGAG	0.372
AACGGATA	0.374
ACGGCCGA	0.355
CCGGCGCA	0.277
GCGCCGAA	0.343
ATTCCAGC	-0.0455
CGGCGCAA	0.178
ATTCCCGA	0.162
CCGATTCA	0.0391
CCAGACCC	-0.262

Sequence	PBM E-score
CCCGGAAA	0.396
TCCGGACA	0.431
ATCATTAA	0.307
CCTAAGTA	0.106
ATACGCGG	-0.0243
ATTTTATG	0.217
CGGAATTC	0.277
ACAAGTAC	0.00537
CGGTTGAA	0.304
GCGGATAA	0.224
GCGCTTTA	0.0325
ACTCGGCG	0.325
GCTGCACA	-0.159
GCCGAAAC	0.34
CATCTCCC	-0.0754
ATGGCCGG	0.215
CCCTAAAA	-0.238
CACGGCAG	0.0946
ACGGCCGT	0.176
CCGGTTGA	0.321
CCGGCTAG	0.277
AACCATCA	0.0573
CTCCGCAG	-0.136
CCCGTTAA	-0.0453
ACGCGACA	-0.0168

Sequence	PBM E-score
GGAGGTAA	-0.0289
TCGGCACA	0.307
CCTGAGTC	-0.0246
TCATAGGA	-0.0683
AACCCGAA	0.14
CTTCTTGA	-0.0452
ATTCGGAC	0.349
ATATGATA	0.325
ATACTGCG	-0.0752
GTGAATCA	-0.0703
ACCATTCC	0.0171
TGTTTCAA	0.153
ATACGGAC	0.117
AAGCGCTA	0.0496
ACCTGCTA	-0.00094
CGGCACCC	0.048
AAACGGAT	0.313
CCGGACTA	0.273
CACAGAAC	-0.13
AGCTCATG	-0.175
AACCGGCT	0.264
GCCGAGTA	0.262
GAGCCGGA	0.328
GAGCAACA	0.128
TACCGGTA	0.23

Sequence	PBM E-score
GAGCCGAC	0.0364
AATTTATA	0.24
GCGGGATA	0.0399
TAGACCTA	-0.0542
CGCCTAAC	-0.0428
AGTTCTAT	-0.0389
AATTCCAT	0.0965
AGTGCCGC	0.123
AACGGTTA	0.0289
CCAAAGCC	-0.0564
TGTTGTAA	0.148
CCGCCGGC	0.442
AATTAATA	0.407
CCCGGACA	0.283
CGGTAAAA	0.305
GCTCTTCA	-0.187
AGCAGCAT	-0.206
GAAGTGGA	0.0603
ACGGAAGA	0.262
ATTATCCG	0.36
ACGTGCCG	0.233
CTATGATA	0.162
ATGCCGCA	0.124
GTATGCTA	-0.0379
CGGGGAAG	0.0845

Sequence	PBM E-score
CCACAAGA	0.0207
TCTATGAA	0.112
GGTGTTCA	0.0476
ATCTCGGG	0.219
GAACAATA	0.313
GCGGCTGA	-0.0974
ACATCCTG	0.0484
TTATTAAA	0.233
AGCTCCGC	0.127
ATTTGGCA	0.0517
CCAATTGG	0.041
ATGTTCCC	-0.107
ACGGACAA	0.27
CATTCCGG	0.318
ACAGTAAG	-0.0845
AAAATCCA	-0.0451
CCGACTGA	0.00051
CATTTCCG	0.3
TGGATAAA	0.18
ACGGGTTC	0.0138
CAAATTAA	0.0386
AGGCGGAA	0.195
